Source: ChEMBL document CHEMBL1961873, “Compounds: GSK PKIS; Assays: Nanosyn kinase panel” (2012)

These molecules were tested against T1, Dual specificity tyrosine-phosphorylation-regulated kinase 2 (Homo sapiens) (UniProt Q92630). Settings: at 0.1 µM.
T1 sequence (whole entry): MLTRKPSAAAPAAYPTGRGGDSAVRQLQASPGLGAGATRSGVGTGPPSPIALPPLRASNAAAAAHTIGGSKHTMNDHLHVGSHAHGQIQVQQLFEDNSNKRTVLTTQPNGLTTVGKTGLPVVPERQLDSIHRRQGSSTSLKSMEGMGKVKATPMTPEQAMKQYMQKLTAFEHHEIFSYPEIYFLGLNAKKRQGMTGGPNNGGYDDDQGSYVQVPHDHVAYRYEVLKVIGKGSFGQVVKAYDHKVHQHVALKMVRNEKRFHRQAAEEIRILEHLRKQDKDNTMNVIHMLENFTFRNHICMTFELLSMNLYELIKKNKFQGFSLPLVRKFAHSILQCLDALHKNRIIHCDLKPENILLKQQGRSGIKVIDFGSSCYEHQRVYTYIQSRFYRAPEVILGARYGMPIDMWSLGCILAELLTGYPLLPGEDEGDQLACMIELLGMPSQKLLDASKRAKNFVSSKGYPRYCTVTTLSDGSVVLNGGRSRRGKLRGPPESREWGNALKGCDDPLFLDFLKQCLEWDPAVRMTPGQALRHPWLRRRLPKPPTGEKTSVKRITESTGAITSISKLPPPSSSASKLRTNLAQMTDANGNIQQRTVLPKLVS

Q: With `CC(C)c1ccc(Nc2nccc(-c3cnn4ncccc34)n2)cc1` as the molecule, how does the inhibition read?
A: The inhibition was 2.73%.

Q: For `NS(=O)(=O)c1ccc(NC=C2C(=O)Nc3ccc4ncsc4c32)cc1`, which inhibition is on record?
A: The inhibition was 10.9%.

Q: `COC(=O)c1cncc(/C=C/c2c(C)cc(O)cc2C)c1` was tested. Which inhibition did it give?
A: The inhibition was 3.09%.

Q: Which inhibition does the source give for `Nc1nccc(C#Cc2cncnc2Nc2ccc(OCc3cccc(F)c3)c(Cl)c2)n1` here?
A: The inhibition was 3.08%.

Q: `Oc1cccc(-c2nc(-c3ccccc3)[nH]c2-c2ccncc2)c1` was tested. Which inhibition did it give?
A: The inhibition was 2.63%.

Q: How did the inhibition turn out when `Cc1ccc2c(-c3ccnc(Nc4ccc5c(c4)OCCO5)n3)c(-c3ccc(C(F)(F)F)cc3)nn2n1` was run?
A: Its inhibition is -0.27%.

Q: `Nc1nccc(-c2c(-c3ccc(F)cc3)nn3cc(C(F)(F)F)ccc23)n1` was tested. Which inhibition did it give?
A: The inhibition was 0.12%.

Q: Which inhibition does the source give for `CCOc1nccc2c1nc(-c1nonc1N)n2CC` here?
A: Its inhibition is 1.54%.

Q: Which inhibition does the source give for `CCCN1CCCC(c2ccc(Nc3nc(Nc4cc(F)ccc4C(N)=O)c4cc[nH]c4n3)c(OC)c2)C1` (stereo unspecified) here?
A: The inhibition was 36.3%.

Q: How did the inhibition turn out when `COc1cc(/C=N/Nc2ncnc3c2cnn3C(C)C)ccc1O` was run?
A: Its inhibition is 1.46%.

Q: With `Cc1ccc(O)cc1Nc1ccnc2ccc(S(C)(=O)=O)cc12` as the molecule, how does the inhibition read?
A: The inhibition was 3.03%.

Q: With `COc1cc(Nc2nccc(-c3cnn4ncccc34)n2)cc(OC)c1` as the molecule, how does the inhibition read?
A: Its inhibition is 5.46%.

Q: With `CN(C)C(=O)O[C@H]1CN[C@H](C#Cc2cc3ncnc(Nc4ccc(OCc5cccc(F)c5)c(Cl)c4)c3s2)C1` as the molecule, how does the inhibition read?
A: The inhibition was 2%.

Q: With `c1ccc(Nc2ncc(-c3ccccc3)o2)cc1` as the molecule, how does the inhibition read?
A: Its inhibition is 4.52%.

Q: Which inhibition does the source give for `NC(=O)c1cccc(Nc2nccc(Nc3cccc(F)c3)n2)c1` here?
A: Its inhibition is 1.36%.

Q: Which inhibition does the source give for `Cc1cc(-c2ccccn2)cc(C)c1/C=C/c1cncc(-c2nn[nH]n2)c1` here?
A: Its inhibition is 3.69%.

Q: Which inhibition does the source give for `CCn1c(-c2nonc2N)nc2ccc(F)cc21` here?
A: Its inhibition is 4.17%.

Q: `CN(C)c1cc2c(Nc3ccc4c(cnn4Cc4ccccc4)c3)ncnc2cn1` was tested. Which inhibition did it give?
A: The inhibition was 2.42%.

Q: For `COC(=O)c1ccc2c(c1)C(=Cc1cc(Br)c(O)c(Br)c1)C(=O)N2`, which inhibition is on record?
A: The inhibition was 5.68%.

Q: For `Cc1ccc(NC(=O)CC2CC2)cc1-c1ccc(C(=O)NCC2CC2)cc1`, which inhibition is on record?
A: Its inhibition is 2.06%.

Q: How did the inhibition turn out when `CN(C)C(=O)O[C@@H]1CN[C@@H](C#Cc2cc3ncnc(Nc4ccc(OCc5cccc(F)c5)c(Cl)c4)c3s2)C1` was run?
A: The inhibition was -0.19%.

Q: Which inhibition does the source give for `O=C(Nc1ccc(Oc2ccc3[nH]c(NC(=O)c4ccco4)nc3c2)cc1)Nc1cc(C(F)(F)F)ccc1F` here?
A: The inhibition was 0.62%.

Q: `c1ccc(Cc2nc3ccc(Nc4ncnc5ccccc45)cc3[nH]2)cc1` was tested. Which inhibition did it give?
A: Its inhibition is 1.99%.

Q: For `CCS(=O)(=O)c1ccc(OC)c(Nc2nccc(N(C)c3ccc4c(C)n[nH]c4c3)n2)c1`, which inhibition is on record?
A: The inhibition was 2.84%.

Q: `COc1cccc(-n2ncc3c(N/N=C/c4ccc(C)cc4)ncnc32)c1` was tested. Which inhibition did it give?
A: Its inhibition is 5.76%.

Q: How did the inhibition turn out when `NS(=O)(=O)c1cccc(Nc2cc(-c3ccc(F)cc3)n[nH]2)c1` was run?
A: The inhibition was 1.93%.

Q: `COc1cc2ncn(-c3cc(OCc4ccccc4S(C)(=O)=O)c(C#N)s3)c2cc1OC` was tested. Which inhibition did it give?
A: The inhibition was 2.4%.

Q: For `Cc1ccc(Nc2ccnc(Nc3cccc(C(N)=O)c3)n2)cc1O`, which inhibition is on record?
A: The inhibition was 2.25%.

Q: `NS(=O)(=O)c1ccc(-c2cc3ccncc3cc2OCc2ccccc2)cc1` was tested. Which inhibition did it give?
A: The inhibition was 2.46%.

Q: Which inhibition does the source give for `COc1cc2ncnc(Nc3ccc(C)c(O)c3)c2cc1OC` here?
A: Its inhibition is 2.96%.

Q: With `NS(=O)(=O)c1ccc(Nc2cc(-c3cccc(O)c3)n[nH]2)cc1` as the molecule, how does the inhibition read?
A: Its inhibition is 3.82%.

Q: For `NS(=O)(=O)c1cccc(-c2cc3ccncc3cc2OCc2ccccc2)c1`, which inhibition is on record?
A: Its inhibition is 3.59%.

Q: With `CC(C)c1ccc2c(c1)NC(=O)/C2=N/Nc1ccc(S(N)(=O)=O)cc1` as the molecule, how does the inhibition read?
A: Its inhibition is 0.96%.

What follows are molecules tested against T1, Dual specificity tyrosine-phosphorylation-regulated kinase 2 (Homo sapiens). Settings: at 1 µM.

Q: For `CC(C)c1ccc(Nc2nccc(-c3cnn4ncccc34)n2)cc1`, which inhibition is on record?
A: Its inhibition is 14%.

Q: With `NS(=O)(=O)c1ccc(NC=C2C(=O)Nc3ccc4ncsc4c32)cc1` as the molecule, how does the inhibition read?
A: The inhibition was 46.2%.

Q: Which inhibition does the source give for `COC(=O)c1cncc(/C=C/c2c(C)cc(O)cc2C)c1` here?
A: The inhibition was 4%.

Q: How did the inhibition turn out when `Nc1nccc(C#Cc2cncnc2Nc2ccc(OCc3cccc(F)c3)c(Cl)c2)n1` was run?
A: The inhibition was 4.89%.

Q: `Oc1cccc(-c2nc(-c3ccccc3)[nH]c2-c2ccncc2)c1` was tested. Which inhibition did it give?
A: The inhibition was 5.4%.

Q: For `Cc1ccc2c(-c3ccnc(Nc4ccc5c(c4)OCCO5)n3)c(-c3ccc(C(F)(F)F)cc3)nn2n1`, which inhibition is on record?
A: Its inhibition is -1.15%.

Q: Which inhibition does the source give for `Nc1nccc(-c2c(-c3ccc(F)cc3)nn3cc(C(F)(F)F)ccc23)n1` here?
A: The inhibition was -1.97%.

Q: `CCOc1nccc2c1nc(-c1nonc1N)n2CC` was tested. Which inhibition did it give?
A: Its inhibition is 2.84%.

Q: With `CCCN1CCCC(c2ccc(Nc3nc(Nc4cc(F)ccc4C(N)=O)c4cc[nH]c4n3)c(OC)c2)C1` (stereo unspecified) as the molecule, how does the inhibition read?
A: The inhibition was 82.3%.

Q: For `COc1cc(/C=N/Nc2ncnc3c2cnn3C(C)C)ccc1O`, which inhibition is on record?
A: The inhibition was 5.67%.

Q: With `Cc1ccc(O)cc1Nc1ccnc2ccc(S(C)(=O)=O)cc12` as the molecule, how does the inhibition read?
A: The inhibition was 4.88%.

Q: `COc1cc(Nc2nccc(-c3cnn4ncccc34)n2)cc(OC)c1` was tested. Which inhibition did it give?
A: The inhibition was 30.2%.

Q: `CN(C)C(=O)O[C@H]1CN[C@H](C#Cc2cc3ncnc(Nc4ccc(OCc5cccc(F)c5)c(Cl)c4)c3s2)C1` was tested. Which inhibition did it give?
A: The inhibition was 2.24%.

Q: Which inhibition does the source give for `c1ccc(Nc2ncc(-c3ccccc3)o2)cc1` here?
A: The inhibition was 5.66%.

Q: Which inhibition does the source give for `NC(=O)c1cccc(Nc2nccc(Nc3cccc(F)c3)n2)c1` here?
A: The inhibition was 1.82%.

Q: `Cc1cc(-c2ccccn2)cc(C)c1/C=C/c1cncc(-c2nn[nH]n2)c1` was tested. Which inhibition did it give?
A: Its inhibition is 4.85%.

Q: For `CCn1c(-c2nonc2N)nc2ccc(F)cc21`, which inhibition is on record?
A: The inhibition was 4.15%.

Q: With `CN(C)c1cc2c(Nc3ccc4c(cnn4Cc4ccccc4)c3)ncnc2cn1` as the molecule, how does the inhibition read?
A: The inhibition was 2.63%.

Q: How did the inhibition turn out when `COC(=O)c1ccc2c(c1)C(=Cc1cc(Br)c(O)c(Br)c1)C(=O)N2` was run?
A: The inhibition was 18.8%.

Q: With `Cc1ccc(NC(=O)CC2CC2)cc1-c1ccc(C(=O)NCC2CC2)cc1` as the molecule, how does the inhibition read?
A: The inhibition was 2.68%.

Q: With `CN(C)C(=O)O[C@@H]1CN[C@@H](C#Cc2cc3ncnc(Nc4ccc(OCc5cccc(F)c5)c(Cl)c4)c3s2)C1` as the molecule, how does the inhibition read?
A: The inhibition was -0.32%.

Q: Which inhibition does the source give for `O=C(Nc1ccc(Oc2ccc3[nH]c(NC(=O)c4ccco4)nc3c2)cc1)Nc1cc(C(F)(F)F)ccc1F` here?
A: Its inhibition is 0.74%.

Q: `c1ccc(Cc2nc3ccc(Nc4ncnc5ccccc45)cc3[nH]2)cc1` was tested. Which inhibition did it give?
A: The inhibition was 3.84%.

Q: Which inhibition does the source give for `CCS(=O)(=O)c1ccc(OC)c(Nc2nccc(N(C)c3ccc4c(C)n[nH]c4c3)n2)c1` here?
A: Its inhibition is 2.34%.

Q: Which inhibition does the source give for `COc1cccc(-n2ncc3c(N/N=C/c4ccc(C)cc4)ncnc32)c1` here?
A: The inhibition was 13.6%.

Q: How did the inhibition turn out when `NS(=O)(=O)c1cccc(Nc2cc(-c3ccc(F)cc3)n[nH]2)c1` was run?
A: Its inhibition is 4.01%.

Q: `COc1cc2ncn(-c3cc(OCc4ccccc4S(C)(=O)=O)c(C#N)s3)c2cc1OC` was tested. Which inhibition did it give?
A: The inhibition was 4.87%.

Q: Which inhibition does the source give for `Cc1ccc(Nc2ccnc(Nc3cccc(C(N)=O)c3)n2)cc1O` here?
A: The inhibition was 7.18%.

Q: With `NS(=O)(=O)c1ccc(-c2cc3ccncc3cc2OCc2ccccc2)cc1` as the molecule, how does the inhibition read?
A: The inhibition was 3.11%.

Q: `COc1cc2ncnc(Nc3ccc(C)c(O)c3)c2cc1OC` was tested. Which inhibition did it give?
A: The inhibition was 4.5%.

Q: With `NS(=O)(=O)c1ccc(Nc2cc(-c3cccc(O)c3)n[nH]2)cc1` as the molecule, how does the inhibition read?
A: Its inhibition is 4.65%.

Q: `NS(=O)(=O)c1cccc(-c2cc3ccncc3cc2OCc2ccccc2)c1` was tested. Which inhibition did it give?
A: The inhibition was 3.57%.

Q: `CC(C)c1ccc2c(c1)NC(=O)/C2=N/Nc1ccc(S(N)(=O)=O)cc1` was tested. Which inhibition did it give?
A: Its inhibition is -0.44%.
